# Compounds with a hit are over-represented: about 13% of the library has one in this group of screens.
# HCV inh – inhibitors of hepatitis C virus infection. Huh7.5.1 HCVcc-Cre infection, luciferase reporter, 44 h. AID 651820. 340,000 tested, 3.4% active. Potency, µM (titrated, usually from 41.8 µM), for inactives: top-dose activity change, negative = inhibition, usual class: inhibitors; further: potency means the concentration at half of the fitted maximal effect
#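 Compounds are dispensed onto cells plated 4 h earlier at 1,000 per well, with HCVcc-Cre virus (about 0.5 moi) added next. Following 44 h of culture, luminescent signal is measured for 15 sec after 15 min with substrate at room temperature.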
# HCMV inh – human cytomegalovirus inhibition; AID 1259415; 410,000 tested, 4.5% active; activity change, negative = inhibition, % at 57.5 µM; HFF cells, HCMV-luciferase reporter, 72 h; active compounds read low; in the data active means activity change below about -60%; inconclusive means no clear call, values can overlap the other calls; inactive means above about -39%
#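 Human foreskin fibroblasts infected with luciferase-reporter HCMV at MOI 1 PFU/cell, compounds at two doses. Luciferase measured 72 h post infection; normalized to buffer-only basal and Salinomycin (10uM) controls.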
# Pf growth 48h – inhibits P. falciparum growth in the first generation, 48 h; P. falciparum luciferase growth in erythrocytes, 48 h; Potency, µM (highest dose often 28.7 µM), without a hit: at the highest dose activity change, negative = inhibition, actives largely listed as inhibitors; 310,000 tested, 5.9% active; AID 504832; further: potency means the concentration at half of the fitted maximal effect
#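 Firefly luciferase activity from engineered P. falciparum reports growth; inhibitors lower the luminescent signal. Cultures contained 2% hematocrit erythrocytes at 0.1% final parasitemia.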
# Pf growth 96h – P. falciparum growth inhibition at 96 hours; 320,000 tested, 6.9% active; Potency, µM (titrated, usually from 28.7 µM), inactives show at the top dose activity change, negative = inhibition, hits mostly inhibitors; P. falciparum luciferase reporter growth, 96 h; AID 504834; further: potency means the concentration at half of the fitted maximal effect
#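 Readout is luminescence from an integrated firefly luciferase in P. falciparum. Red cells, 2% hematocrit and 0.05% parasitemia final, were cultured with compound through two parasite generations (96 hours) at 37 C, 5% CO2.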
# The depositor's hits bear a star; ? = inconclusive; / = no result shown; [ ] = another dose, or the depositor's remark. Unless noted, the call rests on the fitted dose curve; in most records, active means well fitted inhibition curve with a large enough effect; inconclusive means small, poorly fitted or top-dose-only effect, or another doubt; inactive means no such curve, though single readings can be large or run the other way. On the % scale 0 is the no-effect control and ±100 the full control effect.
SMILES,HCV inh,HCMV inh,Pf growth 48h,Pf growth 96h
CCC(NC(=O)c1[nH]c(C)c(C(C)=O)c1C)c1ccc(Br)cc1 (stereo unspecified),?,3,9.3µM*,?
CCc1nn(CC(=O)Nc2c(C)cccc2C)c(=O)c2cc3sccc3n12,/,-3,/,/
COc1ccc(/C=C/C(=O)Nc2ccc(Cl)c(Cl)c2)cc1OC,/,-81*,/,/
COc1cccc(-c2sc3ccccc3c2-c2ccc(OCCN3CCCC3)cc2)c1,?,-21,/,/
CCOC(=O)C(=NC(C)(C)C)NNc1cc(Cl)ccc1Cl,12%,30,?,9.3µM*
Cc1cccc(NC(=S)NCCc2c[nH]c3ccccc23)c1,-13%,-80*,-5%,?
Cc1ccnn1CCC(=O)N1CCCC(Nc2ccc(F)c(F)c2)C1 (stereo unspecified),0%,-12,0%,12µM*
COc1ccc(CNC[C@H]2O[C@@H](n3ccc(=O)[nH]c3=O)[C@H](O)[C@@H]2O)cc1OC,6.3µM*,-13,/,/
CC(=O)c1cccc(S(=O)(=O)Nc2cc(C(F)(F)F)ccc2N2CCOCC2)c1,-2%,0,?,?
O=C(O)CC1CCCC(c2ccccc2)C1=O (stereo unspecified),-12%,18,-6%,13µM*
CCN(c1ccc(C)cc1C)S(=O)(=O)c1nnc(NC(=O)CC(C)C)s1,/,-32,/,/
O=C(COC(=O)CCNS(=O)(=O)c1ccc(Cl)cc1)NCc1ccco1,-3%,21,12%,2.1µM*
Cc1ccc2nc(CN3CCN(C(=O)Nc4cccc(C)c4C)CC3)oc2c1,/,-7,/,/
Cc1cccc(N2CCN(S(=O)(=O)c3ccc(-c4ccc(=O)[nH]n4)o3)CC2)c1C,-3%,-63*,?,12%
Cc1ccc(CSc2nnc([C@@H](N)C(C)C)o2)cc1,/,18,/,/
COc1ccc(/C=N/Nc2nnc(-c3ccccc3)c(=O)[nH]2)cc1,6%,-100*,20%,?
CCOc1ccc(S(=O)(=O)Nc2cccc(OC)c2)c2cccnc12,/,-2,/,/
Cc1ccc(Cc2nc3ccccc3nc2SCC(=O)NCc2ccc(F)cc2)cc1,/,-5,/,/
Nn1cc(-c2ccccc2)nc1SCC(=O)Nc1ccc2c(c1)OCO2,-8%,-100*,-1%,?
CCn1c(SCC(=O)Nc2ccccc2N2CCCCC2)nc2c1c(=O)n(C)c(=O)n2C,?,-69*,?,/
CCOC(=O)C1CCN(C(=O)Cn2c(=O)oc3cc(S(=O)(=O)N4CCC(C)CC4)ccc32)CC1,/,16,/,/
Cc1cc(C)nc(-n2nc(C)c3c2N(Cc2ccccc2F)C(=O)CC3c2ccc(Cl)cc2)n1 (stereo unspecified),/,-28,/,/
CCOC(=O)c1c(NC(=O)c2c(-c3ccccc3)noc2C)sc(C)c1-c1ccccc1,7.1µM*,-102*,/,6.6µM*
COc1ccccc1N(Cc1ccccc1)S(=O)(=O)c1cccc(C(=O)O)c1,5%,0,-3%,-21%
COc1cc(C(CC(=O)Nc2ccc(F)cc2F)N2Cc3ccccc3C2=O)cc(OC)c1OC (stereo unspecified),/,6,/,/
SMILES,HCV inh,HCMV inh,Pf growth 48h,Pf growth 96h
Cc1ccc(N(C)S(=O)(=O)c2ccc3[nH]cc(C(=O)O)c(=O)c3c2)cc1C,/,100,/,/
O=C(Oc1ccc([N+](=O)[O-])cc1)C1CC(=O)N(c2ccc3c(c2)OCCO3)C1 (stereo unspecified),27%,-100*,/,/
Cn1c(SCC(=O)N2c3ccccc3Sc3ccccc32)nc2ccccc21,4%,?,?,?
Cc1nc2c([N+](=O)[O-])c(C)c(C)cc2[nH]1,0%,-15,?,10%
Cc1cc(=O)oc2cc(NC(=O)c3cccc(Br)c3)ccc12,0%,-74*,149%,?
NC(=O)C1CCC(NC(=O)OCc2ccccc2)CC1 (stereo unspecified),8%,38,34%,6.6µM*
COc1ccc(-c2noc(CN(C)C(=O)Nc3ccccc3)n2)cc1,?,?,15%,?
CCCN(CCC)Cc1c(C(=O)N/N=C/C(C)=C\c2ccco2)nnn1-c1nonc1N,8.9µM*,?,?,?
CC1CCN(C(=O)c2ccc(Br)c(S(=O)(=O)N3CCOCC3)c2)CC1,4%,-31,-9%,8%
CCN(CC)S(=O)(=O)c1cccc(C(=O)N/N=C/c2ccc([N+](=O)[O-])o2)c1,?,-61*,?,4.1µM*
C#CCOCCOCCOCCNc1nc(N2CCN(C(=O)[C@H](CCC(=O)O)n3cc(C(N)CC(C)C)nn3)CC2)nc(N2CCN(C(=O)[C@H](Cc3ccc(O)cc3)n3cc(C(N)CC(C)C)nn3)CC2)n1 (stereo partly specified),15%,/,?,?
CC(C)C[C@@H](C(=O)NC1CC1)N1C(=O)N2CCc3c([nH]c4ccccc34)[C@@]2(C)C1=O,-29%,14,?,?
CCOC(=O)C1(Cc2cccc(OC)c2)CCN(Cc2cccnc2)CC1,-6%,2,96%,30%
Cc1ccccc1OCC(=O)Nc1ccc(C(=O)OCc2cc(=O)n3ccsc3n2)cc1,/,10,/,/
Cc1ccccc1C[n+]1cccc2ccccc21,7%,-39,0.37µM*,?
O=C(Nc1ccccc1-c1nnc(SCc2ccc(Cl)cc2)o1)c1ccccc1,18%,-4,13µM*,0%
CCCS(=O)(=O)N1CCC(C(=O)NCCN2CCC(Cc3ccccc3)CC2)CC1,-15%,-30,4.1µM*,2%
COc1ccc(-c2ccc(=O)n(CC(=O)Nc3ccc4c(c3)OCCO4)n2)cc1,-5%,-12,14%,14%
O=C(CCCOc1ccc(Cl)cc1Cl)N/N=C/c1ccccc1,-20%,-25,8%,-18%
Nc1nc2n[nH]nc2c(=O)[nH]1,?,-96*,/,/
Cn1nc(-c2ccccc2)nc1-c1ccccc1,0%,15,89%,225%
CCOC(=O)CSc1nc2sc3c(c2c(=O)n1-c1ccccc1)CCN(C(C)C)C3,-20%,?,0%[0.00184 µM],0.83µM*
CCC(C)NC(=O)Cn1c(=O)ccc2cc(S(=O)(=O)N3CCCC3)ccc21 (stereo unspecified),/,3,/,/
C=CCN(CC=C)S(=O)(=O)c1ccc(NC(=S)NC(=O)c2ccc(-c3ccccc3)cc2)cc1,?,-18,1.5µM*,/
COc1ccc(N=C2SCC(=O)N2Cc2ccccc2)cc1,5%,5,-13%,9.3µM*
SMILES,HCV inh,HCMV inh,Pf growth 48h,Pf growth 96h
O=C(c1ccc(Cl)c(S(=O)(=O)NCc2ccccc2)c1)N1CCN(c2ccccn2)CC1,/,-17,?,4.7µM*
O=C(CSc1nc2c(c(=O)[nH]1)CCC2)Nc1cccc(Cl)c1,7%,13,-8%,-14%
CCCN1C(=O)CC[C@@H](S(=O)(=O)c2ccccc2)[C@@H]1c1ccccc1,/,-9,/,/
c1ccc(Nc2nc(N3CCCC3)nc(N3CCOCC3)n2)cc1,/,22,/,/
CCN(CC)C(=O)CC(c1ccc2c(c1)OCO2)c1c(OC)cc(OC)c2ccc(=O)oc12 (stereo unspecified),-1%,5,8.3µM*,10µM*
CCN(CC)S(=O)(=O)c1cccc(-c2nnc(SCC(=O)c3ccc(Cl)s3)n2C)c1,-14%,3,13µM*,58%

# Assay outcomes deposited in PubChem by National Center for Advancing Translational Sciences (NCATS).
